Data from PubChem BioAssay AID2081 (NMMLSC, 2009).
Calls of active or inactive are those of the source. How the calls were made is not given here.

What follows are molecules tested against Bcl-2-like protein 2 (Homo sapiens) (UniProt Q92843) (assay: inhibitors of Bim binding to Bcl-W, confirmation, biochemical, multiplexed, bead-based flow cytometry, HTS hits (AID 2081)). Conditions: Bim-Bcl-W binding displacement; series mostly up to 100 µM.
Sequence of Bcl-2-like protein 2 (Homo sapiens) (Q92843 whole entry, looked up): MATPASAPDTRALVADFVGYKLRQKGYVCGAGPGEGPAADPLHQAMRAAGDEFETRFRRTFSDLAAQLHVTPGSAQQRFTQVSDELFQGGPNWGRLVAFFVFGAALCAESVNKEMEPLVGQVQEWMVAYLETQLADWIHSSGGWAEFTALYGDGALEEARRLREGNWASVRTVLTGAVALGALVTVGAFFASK

outcome, inactive:
Cc1ccc(C=NNC(=O)CSc2nnc(-c3ccc(Cl)cc3)n2-c2ccccc2)o1
O=C1c2ccccc2C(=O)N1CN(C(=O)COc1ccc(Cl)cc1Cl)c1cccc(F)c1
C=CS(=O)(=O)c1sc(Cl)c(N2CCOCC2)c1[N+](=O)[O-]
Cc1ccc(-c2cc(C(=O)Nc3nccs3)c3ccccc3n2)o1
COc1cc(CNc2ccc3[nH]c(=O)[nH]c3c2)cc(Br)c1OCC(=O)NC(C)(C)C
CCN(CC)C(=O)COC(=O)c1cc(-c2ccco2)nc2ccccc12
Cc1ccc(-c2cc(-c3ccc(F)cc3)c(C#N)c(N)n2)o1
COc1ccccc1-n1c(-c2ccccc2)c[nH]c1=S
COc1ccc(N2C(=O)C(Cl)=C(Oc3cccc(OC)c3)C2=O)cc1
O=C(Nc1nnc(COc2ccc(Cl)cc2)s1)c1ccco1
O=C1C(Cl)=C(N2CCN(c3ccccc3[N+](=O)[O-])CC2)C(=O)c2ccccc21
CCN(CC)c1ccc(NC(=O)COc2ccccc2C)cc1S(=O)(=O)Nc1ccccc1OC
COc1ccc(N2C(=O)C(Cl)=C(NC3C(=O)N(c4ccccc4)N(C)C3C)C2=O)cc1 (stereo unspecified)
CCN1C(=O)/C(=C\C=C2/C=CC=CN2CC)SC1=S
Cc1cc(-c2cc(-c3ccc(Cl)cc3)nc(N)c2C#N)co1
S=c1[nH]cc(-c2ccccc2)n1-c1ccccc1
CN(CCO)c1cc(Sc2nc3ccccc3s2)c2nonc2c1[N+](=O)[O-]
CNC(CC(=O)c1ccc([N+](=O)[O-])cc1)C(Cl)(Cl)Cl (stereo unspecified)
Cc1ccc(-c2cc(-c3ccc(C)o3)nc(N)c2C#N)cc1
CCN(CC)c1ccc(NC(=O)c2ccccc2F)cc1S(=O)(=O)Nc1ccccc1OC
O=C1/C(=C\c2ccco2)NC(=S)N1c1ccccc1
CCN(CC)c1ccc(NC(=O)c2ccccc2Br)cc1S(=O)(=O)Nc1ccccc1OC
Cc1ccc(-c2nc3c(c(=O)[nH]c(=O)n3Cc3ccccc3)n2C)o1
CC(=O)Nc1ccc(-n2cc(-c3ccccc3)[nH]c2=S)cc1
O=[N+]([O-])c1c(NCCCO)cc(Sc2nc3ccccc3s2)c2nonc12
O=c1c2c(n3nnnc3n1Cc1ccccc1)-c1ccccc1CC21CCCC1
